Sampled rows, rich in hits. Any-hit rate of the full collection: about 6.7%.
Pf_Dd2_growth = blocks growth of Plasmodium falciparum Dd2 parasites; activity change, % at 10 µM; 94,000 compounds, 2.3% hits; P. falciparum Dd2 growth, SYBR Green, 72 h; hits give low values; AID 1159554; in the data active = activity change below about -80%; inconclusive = no clear call, values can overlap the other calls
T_cruzi_growth-1 = blocks T. cruzi growth in NIH3T3 culture | T. cruzi beta-gal in NIH3T3, GalScreen luminescence, 90 h | inhibition, % at 8.34 µM | 77,000 compounds, 5.9% hits | AID 624255;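 active = mean inhibition above about 93%, with at least 55% of replicates each passing it, limit read from the data, passing the limit was not always enough; inconclusive = only one of those two conditions holds; inactive = neither condition holds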
C_diff_growth = blocks growth of Clostridium difficile | 86,000 compounds, 0.25% hits | Clostridium difficile clinical isolate growth, OD600, 24 h; hits give low values | growth activity, negative = inhibition, % at 16 µg/mL (by protocol);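 active = mean growth activity at or below -80% and every replicate also at or below -80%; inconclusive = mean at or below -80% but some replicate above -80%; inactive = mean growth activity above -80%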;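 also: 0% = DMSO wells and -100% = levofloxacin 16 µg/mL wells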
T_cruzi_growth-2 = blocks T. cruzi growth in NIH3T3 host cells. inhibition, % at 8.35 µM. 5,600 compounds, 72% hits. shares compounds with T_cruzi_growth-1. T. cruzi beta-gal in NIH3T3, GalScreen luminescence, 90 h;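 active = mean replicate inhibition above about 95% and at least 55% of replicates individually reaching it, limit read from the data; inconclusive = only one of the two criteria is met; inactive = neither criterion is met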
T_cruzi_growth-3 = Trypanosoma cruzi proliferation inhibition; shares compounds with T_cruzi_growth-1; T. cruzi beta-gal in NIH3T3, GalScreen luminescence, 90 h; inhibition, % at 2.09 µM; 5,600 compounds, 21% hits; AID 651740;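 active = mean inhibition above about 95%, with at least 55% of replicates also reaching it, limit read from the data; inconclusive = meets just one of the two conditions; inactive = meets neither condition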;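 also: plate controls were neutral control median for no effect and positive control median for full effect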
NIH3T3_tox = kills mouse NIH/3T3 fibroblasts; shares compounds with T_cruzi_growth-1; NIH/3T3 viability, CellTiter-Glo ATP luminescence, 90 h; cytotoxicity (signal decrease), % at 8.35 µM; 5,600 compounds, 14% hits; AID 651742;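 active = mean signal decrease across replicates above about 35% based on untreated-well scatter, with enough replicates individually passing, limit read from the data; inconclusive = no rule stated though some were filed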;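 also: 0% = median of neutral control wells and 100% = median of positive control wells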
NIH3T3_tox_2 = kills mouse NIH/3T3 fibroblasts | shares compounds with T_cruzi_growth-1 | 5,600 compounds, 56% hits | inhibition, % at 24.9 µM | NIH/3T3 viability, CellTiter-Glo ATP luminescence, 90 h;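 active = mean loss of cell viability signal at or above a set limit, and enough replicates individually reaching it; inconclusive = meets only the mean limit or only the replicate share; inactive = meets neither condition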;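 also: 0% = median of neutral control wells and 100% = median of positive control wells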
Starred values were filed as active, the others as inactive; ? = inconclusive; · = not tested or not shown.

SMILES Pf_Dd2_growth T_cruzi_growth-1 C_diff_growth T_cruzi_growth-2 T_cruzi_growth-3 NIH3T3_tox NIH3T3_tox_2
Cc1noc(C)c1NC(=O)N(C)C[C@H]1Oc2c(NC(=O)C3CCCCC3)cccc2C(=O)N([C@@H](C)CO)C[C@@H]1C 66 -3 -1 · · · ·
N#C[C@H]1[C@@H](c2ccc(-c3ccccc3)cc2)[C@H](CO)N1C(=O)Cc1ccccc1 -15 104* 12 110* 56 31 31*
CC(=O)N(C)C[C@H]1Oc2cc(C#CC3CCCC3)ccc2S(=O)(=O)N([C@@H](C)CO)C[C@@H]1C -32 93 -3 · · · ·
COc1ccccc1NC(=O)N1[C@H](CO)[C@@H](c2ccccc2)[C@@H]1C#N 27 -26 9 · · · ·
COc1ccccc1CNC(=O)C[C@H]1C[C@H]2c3cc(NC(=O)Nc4ccccc4F)ccc3O[C@H]2[C@H](CO)O1 -31 17 -2 · · · ·
COc1ccc(NC(=O)N(C)C[C@@H]2OCCCC[C@H](C)Oc3ccc(NC(=O)Nc4c(C)noc4C)cc3C(=O)N([C@@H](C)CO)C[C@H]2C)cc1 16 -5 5 · · · ·
COc1ccc(NC(=O)N(C)C[C@@H]2Oc3ncc(-c4cccnc4)cc3C(=O)N([C@@H](C)CO)C[C@H]2C)cc1 30 -54 0 · · · ·
CN1C(=O)c2cc(NC(=O)Nc3ccc(Cl)cc3)ccc2OC[C@@H]2O[C@H](CC(=O)NCCN3CCCCC3)CC[C@@H]21 -23 103* 9 108* 79 0 8
C[C@@H]1CN([C@H](C)CO)C(=O)c2cccc(NS(=O)(=O)c3ccc(Cl)cc3)c2O[C@@H]1CN(C)S(=O)(=O)c1cccs1 -2 44 -9 · · · ·
CC(C)C#Cc1ccc([C@@H]2[C@@H](CO)N3C(=O)CN(C(=O)C4CCCCC4)C[C@H]23)cc1 -21 · 28 · · · ·
COc1cccc(NC(=O)N[C@@H]2C=C[C@H](CC(=O)Nc3ccccc3)O[C@@H]2CO)c1 19 · 4 · · · ·
COCC(=O)N(C)C[C@@H]1Oc2ncc(C#C[C@H](C)O)cc2C(=O)N([C@H](C)CO)C[C@H]1C · 1 -2 · · · ·
C[C@@H]1CN([C@H](C)CO)C(=O)Cc2cc(NC(=O)Cc3cn(C)c4ccccc34)ccc2O[C@H]1CN(C)Cc1ccccc1 -11 66 -16 · · · ·
Cc1ccc(-c2ccc([C@@H]3[C@H](CO)N4CCCCN(C(=O)c5ccc(F)cc5)C[C@@H]34)cc2)cc1 -72 111* -47 98* 65 ? 103*
CN1C(=O)c2cc(NC(=O)c3cccc(F)c3)ccc2OC[C@H]2O[C@H](CC(=O)NC3CCC3)CC[C@@H]21 -21 -4 0 · · · ·
Cc1noc(C)c1S(=O)(=O)Nc1cccc2c1O[C@@H](CN(C)Cc1ccccc1)[C@@H](C)CN([C@H](C)CO)C2=O 14 9 -1 · · · ·
CN1C(=O)c2cc(NC(=O)c3cccs3)ccc2OC[C@@H]2O[C@H](CC(=O)O)CC[C@H]21 8 6 -2 · · · ·
CC(C)CC#Cc1ccc2c(c1)O[C@H](CN(C)Cc1ccncc1)[C@@H](C)CN([C@@H](C)CO)S2(=O)=O -69 130* 20 94 111* ? 106*
CN(C)C(=O)c1ccc(-c2ccc([C@@H]3[C@H]4CN(C(=O)C5CCC5)CCCCN4[C@H]3CO)cc2)cc1 -9 101* -10 95* 44 33 38*
O=C(c1ccccn1)N1CC[C@@H]2[C@H](CO)Nc3ccc(-c4ccccc4F)cc3[C@@H]21 -5 84 -18 · · · ·
C[C@H](CO)N1C[C@H](C)[C@@H](CN(C)Cc2ccc(C(F)(F)F)cc2)OCCCC[C@H](C)Oc2ccc(NS(C)(=O)=O)cc2C1=O -25 93* -3 109* 32 21 53*
CC(=O)N(C)C[C@H]1Oc2cc(C3=CCCCC3)ccc2S(=O)(=O)N([C@@H](C)CO)C[C@@H]1C 7 34 · · · · ·
C[C@H](CO)N1C[C@H](C)[C@H](CN(C)C(=O)C2CCCCC2)OCCCC[C@H](C)Oc2ccc(NC(=O)Nc3ccc(F)cc3)cc2C1=O 15 83 -3 · · · ·
C[C@@H]1CCCCO[C@H](CN(C)Cc2ccc(C(F)(F)F)cc2)[C@@H](C)CN([C@H](C)CO)C(=O)c2cc(NS(=O)(=O)c3ccccc3)ccc2O1 -1 ? · 97* -7 15 50*
C[C@H]1CN([C@@H](C)CO)C(=O)Cc2cc(NS(C)(=O)=O)ccc2O[C@H]1CN(C)Cc1ccc(-c2ccccc2)cc1 -2 -16 -24 · · · ·
SMILES Pf_Dd2_growth T_cruzi_growth-1 C_diff_growth T_cruzi_growth-2 T_cruzi_growth-3 NIH3T3_tox NIH3T3_tox_2
CO[C@@H]1CN(C)C(=O)c2cc(NC(=O)C3CCC3)ccc2OC[C@H](C)N(C)C[C@@H]1C 33 -15 · · · · ·
Cc1ccc(S(=O)(=O)Nc2ccc3c(c2)C(=O)N([C@@H](C)CO)C[C@H](C)[C@@H](CN(C)Cc2ccc4c(c2)OCO4)OCCCC[C@H](C)O3)cc1 -53 105* 1 102* 55 25 80*
CC(C)C#Cc1ccc([C@@H]2[C@@H](C#N)N(C(=O)C3CC3)[C@H]2CO)cc1 -9 44 -18 · · · ·
O=S(=O)(c1cccs1)N1CCCCN2[C@@H](CO)[C@H](c3ccc(Br)cc3)[C@@H]2C1 -24 103* 30 105* 32 -6 25
C[C@H](CO)N1C[C@H](C)[C@@H](CN(C)Cc2ccc3c(c2)OCO3)Oc2c(NC(=O)c3ccncc3)cccc2C1=O 3 99* -4 104* 89 -1 35*
C[C@@H]1CN([C@@H](C)CO)S(=O)(=O)c2ccc(C#Cc3ccccc3)cc2O[C@H]1CN(C)C(=O)Nc1ccccc1 -65 123* 3 98* 108* 40* 36*
C[C@@H]1CCCCO[C@@H](CN(C)CC2CC2)[C@H](C)CN([C@H](C)CO)C(=O)c2cc(NC(=O)Nc3cccc4ccccc34)ccc2O1 -77 67 2 · · · ·
CC(=O)N(C)C[C@@H]1Oc2ncc(-c3ccc(C#N)cc3)cc2C(=O)N([C@H](C)CO)C[C@@H]1C 20 9 -1 · · · ·

Screening results as filed in PubChem BioAssay.
